LDHA inh: blocks human lactate dehydrogenase A; P00338; purified LDHA, NADH/diaphorase-resazurin fluorescence; active compounds read low; hit rate 0.15% among 480,000; activity change, % (values are at about 110 or 230 µM); in the data active = activity change below about -30%; inconclusive = mostly about -25% to -30%;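 also: plate controls were DMSO wells for no effect and wells without enzyme for full effect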
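Human LDH5 (2 nM) was incubated with 0.06 mM NADH and 0.2 mM pyruvate for 5 min at room temperature in Tris pH 7.4. Remaining NADH was coupled through diaphorase/resazurin, and resorufin fluorescence was read at 0 and 20 min.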
A549 tox: kills or reduces viability of A549 cells in Nrf2 counter-screen; A549 ARE-Fluc cells, CellTiter-Fluor viability, 18-24 h; Potency, µM (series often up to 46 µM), without a hit: at the highest dose activity change, negative = cytotoxicity, actives largely listed as inhibitors; hit rate 0.16% among 390,000; AID 504648; also: potency is read from the fitted curve at half-maximal effect; % is scaled to controls: 0 for no effect and ±100 for the full control effect
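Cytotoxicity counterscreen: CellTiter-Fluor fluorescence was measured in A549 ARE_Fluc cells after 18-24 h of compound exposure in a concentration series. The subsequent BugLite luminescent read reports ARE-luciferase activity.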
Nrf2 ARE act: Nrf2 pathway activation. Potency, µM (top dose mostly 46.1 µM), inactives show top-dose activation, hits mostly activators. AID 624171. AREc32 ARE-luciferase reporter (MCF7-derived line), luminescence, 24 h. hit rate 0.31% among 410,000; also: potency is read from the fitted curve at half-maximal effect; % of control where 0% means no effect; nearly all actives have a fitted effect of over 65% in size
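Quantitative high-throughput format: AREc32 reporter cells, 1000 per well, received compound by pin transfer and were incubated 24 hr at 37 deg C, 5% CO2, before Steady-Glo luminescence detection.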
mIDH1 inhibitor: human IDH1 R132H inhibition; O75874; IDH1-R132H enzyme, NADPH consumption, diaphorase/resazurin fluorescence; Potency, µM (doses to about 76.6 µM), for the others: at the highest dose activity change, negative = inhibition, actives largely listed as inhibitors; hit rate 0.093% among 390,000; also: potency is read from the fitted curve at half-maximal effect; % is scaled to controls: 0 for no effect and ±100 for the full control effect; nearly all actives have a fitted effect of over 65% in size
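IDH1-R132H (0.5 ug/mL dispensed) in pH 7.5 Tris buffer was preincubated 30 min with compound, then given a substrate mix of 0.016 mM NADPH and 2 mM alpha-KG for 80 min at room temperature; remaining NADPH was read by diaphorase/resazurin fluorescence.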
Nrf2 block: blocks Nrf2 signaling; A549 ARE-Fluc reporter, luciferase luminescence, 18-24 h; Potency, µM (series often up to 46 µM), inactives show top-dose activity change, negative = inhibition, actives largely listed as inhibitors; hit rate 2.1% among 360,000; AID 504444; also: potency is read from the fitted curve at half-maximal effect; % is scaled to controls: 0 for no effect and ±100 for the full control effect; nearly all actives have a fitted effect of over 60% in size
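Concentration-response testing used A549 ARE_Fluc cells at 5000 cells/well. Following an 18-24 h compound incubation, viability was read by fluorescence (Ex 405/Em 525) and luciferase output by luminescence.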
ALOX12 inh: ALOX12 (human) lipoxygenase inhibition; AID 1671190; Potency, µM (doses to about 108 µM), for the others: at the top dose activity change, negative = inhibition, usual class: inhibitors; P18054; purified 12hLO, xylenol orange hydroperoxide absorbance; hit rate 1.1% among 580,000; also: potency is read from the fitted curve at half-maximal effect; % is scaled to controls: 0 for no effect and ±100 for the full control effect
Target sequence (P18054 whole entry, looked up): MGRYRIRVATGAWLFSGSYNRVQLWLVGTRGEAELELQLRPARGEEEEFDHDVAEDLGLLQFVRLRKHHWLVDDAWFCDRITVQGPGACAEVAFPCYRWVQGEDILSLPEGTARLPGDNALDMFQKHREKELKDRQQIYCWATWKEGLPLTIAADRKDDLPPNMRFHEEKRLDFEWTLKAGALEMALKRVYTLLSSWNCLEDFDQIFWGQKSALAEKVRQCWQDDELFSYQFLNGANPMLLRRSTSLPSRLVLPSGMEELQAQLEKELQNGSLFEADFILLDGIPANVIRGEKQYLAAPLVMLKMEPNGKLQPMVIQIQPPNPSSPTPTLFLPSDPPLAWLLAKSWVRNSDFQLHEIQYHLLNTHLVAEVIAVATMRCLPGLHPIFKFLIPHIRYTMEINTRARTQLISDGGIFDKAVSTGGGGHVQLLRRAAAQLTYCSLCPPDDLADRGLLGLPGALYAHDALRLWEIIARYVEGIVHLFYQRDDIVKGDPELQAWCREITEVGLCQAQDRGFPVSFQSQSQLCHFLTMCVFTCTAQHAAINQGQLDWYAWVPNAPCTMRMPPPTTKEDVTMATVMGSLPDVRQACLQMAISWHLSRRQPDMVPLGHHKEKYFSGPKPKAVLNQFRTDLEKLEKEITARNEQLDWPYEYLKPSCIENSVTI
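Purified human 12hLO at 150 nM in 25 mM Hepes, 0.01% Triton X-100, pH 7.0, preincubated 15 min at room temperature with compound. Reaction started with 40 uM arachidonic acid, 30 min at room temperature. Hydroperoxide measured by Fe-xylenol orange, 573/405 nm absorbance ratio.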
Numbers without * were called inactive; ? = inconclusive; . = no result given; [ ] = remark or other dose. Rows were chosen to be rich in hits. Some 2.7% of all compounds tested hit in one or more screens of this group. Unless noted, calls follow the shape of the dose curve; as a rule, active = well fitted curve in the direction sought with a large enough effect; inconclusive = small, poorly fitted or top-dose-only effect, or another doubt; inactive = no such curve, though single readings can be large; an effect the other way counts as inactive or inconclusive.

SMILES	LDHA inh	A549 tox	Nrf2 ARE act	mIDH1 inhibitor	Nrf2 block	ALOX12 inh
COc1cc(CNCc2ccc(SC)cc2)cc(OC)c1	-30.7*	-10.4%	-0.8%	-1.5%	2.9%	?
Cc1nc(-c2cccs2)sc1C(=O)O	-6.7	4.0%	-0.3%	3.3%	?	4.9%
CCN(CC)CCNC(=S)Nc1ccc2nc(N3CCN(C)CC3)cc(C)c2c1	0.4	?	0.5%	0.5%	-15.6%	?
CC(=O)Nc1cc(-c2ccc(CO)cc2)cn2c(-c3ccc(F)cc3)cnc12	0.6	.	14.1%	.	.	44.7µM*
c1ccc(-c2c3c(nc4ccccc24)CCSC3)cc1	2.7	.	.	.	.	9.4%
CCOc1ccc(/C=C/C(=O)c2cc(Br)ccc(=O)c2O)cc1	3.1	-29.2%	21.2%	4.6%	16.4µM*	28.2µM*
CC1(C)OC2CC3C4CCC5=CC(=O)CCC5(C)C4(F)C(O)CC3(C)C2(C(=O)CO)O1 (stereo not drawn)	4.1	-6.5%	0.6%	8.4%	0.0052µM*	-15.0%
Cc1ccc(C(C)NC(=O)CCCc2nc(C(C)(C)C)no2)o1 (stereo not drawn)	1.2	.	.	.	.	12.0%
O=C1NC(=S)S/C1=C\c1cc(Cl)ccc1Cl	-31.0*	?	2.6%	5.5%	?	7.94µM*
CCN(Cc1ccccc1)c1ccc(/C=N/NC(=S)NC(C)C)cc1	1.2	-6.4%	0.0%	2.8%	?	44.7µM*
COc1nnc(-c2ccc(N3CCCCC3)c(N)c2)c2ccccc12	1.2	-11.0%	5.9%	2.1%	20.6µM*	?
CC(=O)NNC(=O)CC1Sc2ccccc2NC1=O (stereo not drawn)	1.4	.	.	.	.	-2.9%
Cc1csc(NC(=O)Cc2csc(-c3ccccc3Cl)n2)n1	7.7	.	.	.	.	-30.9%
Cc1ccc(C)c(NS(=O)(=O)c2ccc3oc(=O)ccc3c2)c1	-0.4	-9.3%	-0.2%	?	-22.9%	?
CN(C(=O)CSc1nc2c(=O)[nH]cnc2n1CC1CCCO1)c1ccccc1 (stereo not drawn)	5.2	.	.	.	.	15.3%
CCOCc1cnc(C)nc1NCC(=O)c1c(C)[nH]c2ccc(OC)cc12	-12.4	-7.1%	-0.7%	0.4%	?	12.6µM*
CCOc1cc(CNC(=O)c2ncoc2-c2cccc(C)c2)ccc1OC	-4.5	.	.	.	.	3.9%
O=C1N=C(N2CCN(c3ccccc3)CC2)S/C1=C/c1cccs1	-5.4	-4.4%	4.3%	0.5%	-1.4%	-8.5%
Cc1noc2ncnc(N3CCCC(C(=O)NCCC(C)C)C3)c12 (stereo not drawn)	-5.9	-0.2%	0.1%	-4.6%	23.1µM*	-5.2%
COc1ccc(N/C=C/C(=O)c2ccc(Br)cc2)cc1	-2.9	.	.	.	.	?
CCOC(=O)[C@H]1[C@H]2COc3ccc(Br)cc3[C@H]2N2C(=O)CN(Cc3ccc(Cl)cc3)C(=O)[C@@]12C	-0.2	-11.6%	4.8%	-2.7%	25.9µM*	?
Cc1onc(-c2c(F)cccc2Cl)c1C(=O)Nc1nnc(C(C)C)s1	-3.1	.	.	.	.	32.9%
COc1cccc(CN(C)C(=O)c2cccc(S(=O)(=O)N3CCN(c4ccc(F)cc4)CC3)c2)c1OC	-11.2	?	0.4%	-2.0%	8.2µM*	-7.8%
Cc1ccc(C(=O)N2CCN(c3ccc(NC(=O)COc4ccccc4C)cc3)CC2)cc1	0.0	?	-0.1%	-1.5%	20.6µM*	-1.1%
COc1ccc2nc(-c3ccco3)c(-c3ccco3)nc2c1	13.9	19.5%	?	16.3%	0.7%	17.8µM*
SMILES	LDHA inh	A549 tox	Nrf2 ARE act	mIDH1 inhibitor	Nrf2 block	ALOX12 inh
COc1ccc(Oc2c(Cl)cnn(-c3ccc(C)cc3)c2=O)cc1	1.0	-0.7%	12.6µM*	10.0%	.	13.8%
CCC(CC)NC(=O)C1CCc2nc(N3CCN(C(=O)C(C)C)CC3)sc2C1 (stereo not drawn)	.	.	.	.	.	35.5µM*
CC(=O)Nc1c(C)noc1/C=C\c1ccc(C)c(S(=O)(=O)Nc2ccc(C(C)C)cc2)c1	2.2	.	.	.	.	?
COC(=O)c1sccc1NC(=O)c1ccc(Br)o1	-1.3	0.3%	5.62µM*	-0.5%	27.3%	8.4%
O=[N+]([O-])c1ccc(N/N=C/c2sc(N3CCOCC3)nc2-c2ccccc2)c(S(=O)(=O)Nc2ccccc2Cl)c1	-1.9	9.2µM*	0.1%	-10.3%	2.59µM*	0.0%
CC1(C)COC(/C=C/c2cccc([N+](=O)[O-])c2)=N1	-10.4	?	12.6µM*	-1.7%	?	?
CCn1c(-c2cc(-c3cc(OC)ccc3OC)nc3ccccc23)n[nH]c1=S	-2.7	-6.3%	0.1%	-0.1%	-14.9%	20µM*
Cc1c(C(=O)N2CCCC2)oc2c1-c1nn(CC(=O)NC(C)c3ccccc3)cc1CC2 (stereo not drawn)	16.9	-4.4%	0.6%	0.3%	18.4µM*	-24.8%
CSc1ccc(/C=N/Nc2ccc(Cl)c(C(=O)O)c2)cc1	-1.5	-5.5%	3.8%	6.4%	?	?
Cc1cc(C)c(NC(=O)CSc2nc3c(c(=O)[nH]2)CCCC3)c(C)c1	6.8	.	.	.	.	-24.5%
COc1ccccc1CNC(=O)CCc1c(C)nc2cc(-c3ccc(Cl)cc3)nn2c1C	4.5	1.7%	-2.7%	10.8%	-15.3%	-11.6%
CC(C)c1ccc(C(=O)Nc2cc(C(F)(F)F)ccc2Cl)cc1	7.7	.	.	.	.	?
C/C(=N/NC(N)=S)C1CC2CCC1C2 (stereo not drawn)	0.5	.	.	.	.	?
COC(=O)[C@@H]1Cc2nc[nH]c2CN1Cc1ccc([N+](=O)[O-])cc1	.	.	.	.	.	10µM*
CCOc1ccc(-c2cc3c(=O)n(CCNC(=O)c4cccc(N(C)C)c4)ccn3n2)cc1	.	.	.	.	.	49.2%
CCn1c(-c2cc(-c3ccc(C)cc3)nc3ccccc23)n[nH]c1=S	2.8	-6.0%	0.4%	-7.7%	-15.3%	?
CCOC(=O)NNC(=S)NCC1CCCO1 (stereo not drawn)	2.6	.	.	.	.	6.31µM*
CN(CCCNc1cc(C(=O)N2CCOCC2)c2ccccc2n1)C1CCCCC1	1.7	.	.	.	.	-1.7%
COc1ccc(-c2c(C#N)c(N)nc3c2CN(Cc2ccccc2)CC3)cc1OC	4.1	.	.	.	.	?
COC(=O)C(C)N(C(=O)c1cccc2ccccc12)c1c(C)cccc1C (stereo not drawn)	-2.4	-11.1%	-1.6%	3.5%	18.4µM*	?
CCNC(=O)C(C)NC(=O)CCc1ncc(-c2ccc(C)cc2)o1 (stereo not drawn)	-18.9	.	.	.	.	24.2%
CCc1nc2c(OCc3ccccc3C)cccn2c1N(C)C(=O)C1CC1	-0.7	.	3.9%	.	.	-0.6%

Bioassay records from PubChem BioAssay.
